Screening data: PubChem, several laboratories
Hits are enriched below; roughly 2.4% of the tested compounds scored in any of these assays.
CRFR2-BP antag = blocks CRF-induced signaling of the CRF-BP/CRF-R2 complex. HEK293 CRF-R2/CRF-BP, CRF-induced calcium fluorescence. inhibition, % at 11.8 µM. 350,000 tested, 0.59% active. AID 588475;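 active = inhibition of the ligand-induced calcium signal above about 50% at the single tested concentration, limit read from the data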
HTR2A ag = mouse HTR2A agonism via beta-arrestin recruitment. CHO-K1 mHTR2A beta-arrestin complementation, luminescence; percent of 30 µM serotonin response. activation, % at 7.6 µM. 360,000 tested, 0.66% active. AID 624169;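 active = activation above a run cutoff, the mean activation of all tested compounds plus 3 SD, cut at about 14% in these data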
ABHD5 PLIN5 PPI = inhibitors of human ABHD5-perilipin-5 interaction | Q00G26+Q8WTS1 | Split G. princeps luciferase complementation, luminescence, 4 h | inhibition, % at 4 µM | 360,000 tested, 0.78% active | AID 602281;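 active = inhibition above the mean inhibition across every tested compound plus 3 SD, cut at about 22% in these data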
TLR4 MyD88 comp = TLR4-MyD88 interaction inhibition in cells; O00206+Q99836; HeLa CL3-4 TLR4/MyD88 BLA complementation, FRET ratio; inhibition, % at 8.4 µM; 200,000 tested, 0.18% active; in the data active = inhibition above about 25%
NOD2-RIPK2 inh = blocks binding of human NOD2 to RIPK2 | CHO BLA complementation NOD2-RIPK2, CCF4 ratio | O43353 | 360,000 tested, 0.38% active | inhibition, % at 4.98 µM; in the data active = inhibition above about 21%
TLR9-MyD88 block = TLR9-MyD88 interaction inhibition. CHO BLA complementation TLR9-MyD88, CCF4 FRET ratio. inhibition, % at 4.98 µM. 340,000 tested, 0.21% active;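 active = inhibition above the mean over all tested compounds plus 3 SD, cut at about 21% in these data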
Large screens that a line does not name were inactive.

O=C(NNC(=O)c1ccccc1C(=O)O)c1ccc(O)cc1	CRFR2-BP antag 58
COc1cc(-c2ccc3c(=O)c4ccccc4sc3c2)cc(OC)c1OC	none (no result: TLR4 MyD88 comp)
O=C(Nc1ccccc1Oc1cccnc1)C1CCCN(Cc2ccccc2O)C1 (stereo not drawn)	CRFR2-BP antag 98.8 (no result: TLR4 MyD88 comp)
CSc1ccc(C=NNc2ccc(S(=O)(=O)Nc3ccccc3C(=O)O)cc2[N+](=O)[O-])cc1	none (no result: TLR4 MyD88 comp)
Cc1cc(C)c(NC(=O)Cn2c(=O)n(Cc3ccco3)c(=O)c3ccccc32)c(C)c1	ABHD5 PLIN5 PPI 43.0
COc1ccc2cc3cc(C(=O)Nc4ccccc4N4CCN(C)CC4)oc3nc2c1	HTR2A ag 16
Cn1cnc([N+](=O)[O-])c1NC(C)(C)C	none
Cc1cccc(C)c1OCC(O)Cn1nnc2ccccc21 (stereo not drawn)	CRFR2-BP antag 65
COc1cccc(OCCNc2cc(N3CCCCC3)ccc2[N+](=O)[O-])c1	none
CCCn1c(SCc2nc(-c3cccs3)no2)nnc1-c1ccncc1	none
CCOC(=O)c1cc([N+](=O)[O-])c([N+](=O)[O-])cc1NC(C)=O	CRFR2-BP antag 51.5
Cc1nc(Sc2ccccc2)c(C#N)cc1-c1ccccc1	CRFR2-BP antag 53.1
O=S(=O)(O)c1cccc2c(N=Nc3ccc(O)c4ncccc34)cccc12	ABHD5 PLIN5 PPI 35.9 (no result: TLR4 MyD88 comp)
Cc1cccc(CN2CCC(n3nccc3NC(=O)CCCc3ccccc3)CC2)c1	none (no result: TLR4 MyD88 comp)
Cc1cccc(N2C(N)=NC(N)=NC23CCCCC3)c1	CRFR2-BP antag 51.6
Cc1cc2nc(/C=C/c3cccnc3)[nH]c2cc1C	none (no result: TLR4 MyD88 comp)
O=C(CN1c2cccc3cccc(c23)S1(=O)=O)NC1CCCCC1	CRFR2-BP antag 70 (no result: TLR4 MyD88 comp)
COc1ccc(-c2csc(NC(=O)CN3C(=O)C4CC=CCC4C3=O)n2)cc1OC (stereo not drawn)	CRFR2-BP antag 56.7 (no result: TLR4 MyD88 comp)
COc1ccc(OCC(=O)Nc2ccccc2Cl)cc1	none
O=C1Cc2c([nH]c3ccc([N+](=O)[O-])cc23)-c2ccccc2N1	none (no result: TLR4 MyD88 comp)
CC1(C(=O)NCc2ccccc2)CN(S(C)(=O)=O)CC(=O)N1C1CCN(Cc2ccccc2)CC1 (stereo not drawn)	none (no result: CRFR2-BP antag, TLR4 MyD88 comp, TLR9-MyD88 block)
O=[N+]([O-])c1ccc(NC(=S)NCc2ccc(F)cc2)cc1	CRFR2-BP antag 67.5 (no result: TLR4 MyD88 comp)
CCOC(=O)c1ccc(NC(=O)c2cccc3c2C(=O)N(CC2CCCO2)C3)cc1 (stereo not drawn)	CRFR2-BP antag 60 (no result: TLR4 MyD88 comp)
Cc1nc(SCC(=O)c2ccccc2)c(C#N)c(-c2ccco2)c1C(=O)NCc1ccco1	ABHD5 PLIN5 PPI 38
NS(=O)(=O)c1ccc(CCNC(=O)CSc2nc3ccsc3c(=O)n2C2CC2)cc1	none
CN1CCN(c2ccc3c(c2)OC[C@@H](Cc2ccccc2)NS3(=O)=O)CC1	none (no result: CRFR2-BP antag, TLR4 MyD88 comp, TLR9-MyD88 block)
COc1cccc(NC(=O)N(C)C[C@H]2Oc3ncc(Br)cc3C(=O)N([C@H](C)CO)C[C@H]2C)c1	none (no result: TLR4 MyD88 comp)
COc1c(C)cc(C(O)c2ncc(-c3ccccc3C)[nH]2)cc1C (stereo not drawn)	none (no result: CRFR2-BP antag, TLR4 MyD88 comp, TLR9-MyD88 block)
C[C@]12c3[nH]c4cc(-c5ccco5)ccc4c3CCN1C(=O)[C@@H](CC(=O)NCc1cccc(C(F)(F)F)c1)C[C@@H]2C(=O)N1CCOCC1	none (no result: TLR4 MyD88 comp)
CC(=O)NC1(C(F)(F)F)C(=O)Nc2c1c(=O)[nH]c(=O)n2CCc1ccccc1 (stereo not drawn)	none (no result: TLR4 MyD88 comp)
O=C(NCC1CCCCC1)c1cc(-c2cc(F)ccc2OCC2CCCO2)n[nH]1 (stereo not drawn)	none (no result: CRFR2-BP antag, TLR4 MyD88 comp, TLR9-MyD88 block)
COc1cccc(CN2CCN(c3cccc(C(F)(F)F)c3)CC2)c1OC	CRFR2-BP antag 54.5
O=[N+]([O-])c1cccc(/C=N\N=C2c3ccccc3-c3ccccc32)c1O	CRFR2-BP antag 57.9
CC1=NN(C(=O)c2ccc(Br)cc2)C(O)(C(F)(F)OC(F)(F)F)C1 (stereo not drawn)	CRFR2-BP antag 50.4
CCN(CC)C(=O)[C@H]1C[C@H](CC(=O)NCc2ccc(OC)c(OC)c2)C(=O)N2CCc3c([nH]c4cc(-c5ccco5)ccc34)[C@]12C	ABHD5 PLIN5 PPI 22.7 (no result: TLR4 MyD88 comp)
Cc1ccc(Sc2ccc(CN3CCCC3)cc2[N+](=O)[O-])cc1	none
COC(=O)C1=C(C(=O)c2ccccc2)C(c2ccc(O)c(OC)c2)n2nnnc2N1 (stereo not drawn)	CRFR2-BP antag 98.3
O=[N+]([O-])c1ccc(NC(=S)NCc2ccncc2)cc1	none
CCOC(=O)[C@]12CCCC=C1N(Cc1cccc3ccccc13)C(=O)[C@H](CC(=O)NCc1cccs1)C2	none (no result: CRFR2-BP antag, TLR4 MyD88 comp, TLR9-MyD88 block)
CCOC(=O)[C@]12CCC=C1N(Cc1ccco1)C(=O)[C@H](CC(=O)N1CCN(C(=O)c3ccco3)CC1)C2	none (no result: CRFR2-BP antag, TLR4 MyD88 comp, TLR9-MyD88 block)
Nc1[nH]c(C(=O)c2ccccc2)c(-c2ccccc2Br)c1C(=O)c1ccccc1	none (no result: CRFR2-BP antag, TLR4 MyD88 comp, TLR9-MyD88 block)
COc1ccc(CNC(=O)[C@H](C)NC(=O)C2CCN(S(=O)(=O)c3ccc(F)cc3)CC2)cc1	CRFR2-BP antag 81.8 (no result: TLR4 MyD88 comp)
CCC(c1nnc(SCC(=O)Nc2c(F)cccc2F)n1Cc1ccccc1)N(C)C (stereo not drawn)	CRFR2-BP antag 60 (no result: TLR4 MyD88 comp)
COc1cccc(CN2C(=O)C(C)N(C(=O)c3ccccc3)c3ccccc32)c1 (stereo not drawn)	CRFR2-BP antag 116.1 (no result: TLR4 MyD88 comp)
Cc1ccc(-c2ccc(SCC(=O)NCC3CCCO3)nn2)cc1 (stereo not drawn)	CRFR2-BP antag 83
CS(=O)(=O)c1ccc(C(=O)CN2C(=O)NC3(CCCc4ccccc43)C2=O)cc1 (stereo not drawn)	CRFR2-BP antag 53.4 (no result: TLR4 MyD88 comp)
Cc1cccc(OCC(=O)Nc2nnc(S(=O)(=O)N3CCCCC3)s2)c1	none (no result: TLR4 MyD88 comp)
COc1cccc(NC(=O)C2CCCN(S(=O)(=O)c3ccc(-n4cnnn4)cc3)C2)c1 (stereo not drawn)	CRFR2-BP antag 86.3
CC(C)CNc1ncnc2c1ncn2[C@H]1CN(CCc2ccccc2)C[C@@H](CO)O1	none (no result: CRFR2-BP antag, TLR4 MyD88 comp, TLR9-MyD88 block)
COc1ccc(NC(=O)C2(C)CCN2C(=O)CC2CCCC2)cc1OC (stereo not drawn)	none (no result: CRFR2-BP antag, TLR4 MyD88 comp, TLR9-MyD88 block)
COc1ccc(S(=O)(=O)N2CCCCCC2)cc1C(=O)NCCc1ccccc1	CRFR2-BP antag 112.1 (no result: TLR4 MyD88 comp)
O=C(CSc1nnc(CNC(=O)c2ccccc2)o1)Nc1nccs1	none (no result: TLR4 MyD88 comp)
O=C(NCC1CC1)c1ccc(-n2ccnc2)c2ccoc12	none (no result: CRFR2-BP antag, TLR4 MyD88 comp, TLR9-MyD88 block)
CC(=O)/C(=N\Nc1ccccc1)Sc1cccc2cccnc12	none
Cc1cccc(NS(=O)(=O)c2ccc(C)c(C(=O)NCC(c3cccs3)N3CCOCC3)c2)c1 (stereo not drawn)	none (no result: TLR4 MyD88 comp)
